In all, about 340,000 compounds went through this assay and about 1,000 (0.29%) were called active. These entries were drawn from the full list. Potency and affinity values are given separately. A number with no mark means an inactive call. Cut-off read from the data, not from the text of the source: inconclusive = inhibition above about 27% without an active follow-up result; inactive = below that.
Assay: H1N1 influenza NS1A inhibitors, functional cell based assay (AID 504329)
Conditions: percent inhibition, at 12.5 µM, active compounds read high

Structure (SMILES) | inhibition [%]
C=CC(C)(C)c1c(O)c(CC=C(C)C)c(O)c2c(=O)c3ccc(O)c(O)c3oc12 | 4.4
O=C(Cc1cccc(C(F)(F)F)c1)OCC(=O)N1CCN(S(=O)(=O)c2ccc(Cl)cc2)CC1 | -3.3
CCOc1ccc(NC(=O)C2CCCN2C(=O)NC2CCCCC2)cc1 (centres undefined) | 3.03
Cc1ccc2cc(CCNC(=O)C3CCCC3)c(=O)[nH]c2c1 | 9.32
CCC(C)(C)NC(=O)C(c1ccc(OC)cc1)N(C(=O)CCC(=O)Nc1cc(C)on1)c1ccc2c(c1)OCCO2 (centres undefined) | -4.61
CNC(=O)c1[nH]cnc1C(=O)Nc1cccc(C)c1 | -8.44
COc1ccc(OCC(=O)Nc2ccc3c(c2)nc(CCn2ccccc2=O)n3C)cc1 | 5.24
CN1CCN(C(=O)c2ccc3nc(-c4ccccc4)c(-c4ccccc4)nc3c2)CC1 | -4.76
CN1CCN(C(=O)c2ccc3ccccc3c2)CC1 | -18.4
Cc1cc(N2CCN(C)CC2)nc(-c2ccccc2O)n1 | 8.33
Oc1cc(-c2ccc(N3CCCCC3)nc2)cc2cccnc12 | -0.13
CC(C)(C)c1ccc(C(=O)N2CCNCC2)cc1 | -7.49
O=C(c1ccc(-c2ccccc2)cc1)N1CCN(c2ncccn2)CC1 | 20.6
Cc1[nH]c2ccccc2c1C(=O)C(=O)N1CC(C)OC(C)C1 (centres undefined) | -0.55
COc1ccc(NC(=O)CN(C)C(=O)C2CSC3(C)CCC(=O)N23)cc1 (centres undefined) | -5.66
O=C(CCNC(=O)N1CC(=O)Nc2ccccc21)Nc1ccc(Cl)cc1 | -4.42
Cc1cc(C(=O)NN)c2cc(Br)ccc2n1 | -10.8
O=C(c1ccc(F)cc1F)N1CCC(N2CCC(C(=O)N3CCOCC3)CC2)CC1 | 4.56
CCOC(=O)C(=O)Nc1ccccc1C(=O)NCc1ccccc1 | -18.5
CC(C)Cn1cnc2c(c1=N)C(c1ccccc1)C1=C(CC(C)(C)CC1=O)O2 (centres undefined) | 0.81
COc1ccc(C2C(C(=O)c3ccccc3)N3c4ccccc4C=CC3C2[N+](=O)[O-])cc1 (centres undefined) | -12.1
O=C(c1ccco1)[C@@H]1[C@@H]2C(=O)N(c3ccc(F)cc3)C(=O)[C@@H]2[C@H]2C=Cc3ccccc3N21 | 0.66
Cc1cc(C)cc(N2C(=O)CCN(Cc3ccccc3)C2=O)c1 | 0.48
CC1=NN(c2ccccc2)C(=O)/C1=C/C=C/c1ccccc1 | 9.01

Structure (SMILES) | inhibition [%]
CC1=NN(c2ccccc2)C(=O)/C1=C/c1ccc(Cl)cc1 | 4.56
Cc1c(N=C/C=C2\N(C)c3ccccc3C2(C)C)c(=O)n(-c2ccccc2)n1C | 1.39
CC1=NN(c2ccccc2)C(=O)/C1=C\C=C1\N(C)c2ccccc2C1(C)C | 25.6
CC1=NN(c2ccccc2)C(=O)/C1=C/c1cccc(C)c1 | -0.71
CC1=NN(c2ccccc2)C(=O)/C1=C/C=C/C=C/N(C)C | 22.1
CC1=NN(c2ccccc2)C(=O)/C1=C/c1cccs1 | 24.1
CC1=NN(c2ccccc2)C(=O)/C1=C/N(C)C | 12.1
CC(=O)Nc1cc(C)c2nc(NC(C)=O)sc2c1 | 8.68
Cc1cc(C)c2nc(N3CCCC(C(=O)NC4CCCC4)C3)sc2c1 (centres undefined) | 1.03
CN(CC(=O)Nc1c(Cl)cccc1Cl)C(=O)CCC1CCCC1 | -7.47
CCOc1ccc(OCCC(=O)OCC(=O)NCc2ccccc2)cc1 | 4.79
Cc1nc2ccccc2c2oc(C(=O)N3CCc4ccccc4C3)cc12 | 14.6
COc1ccccc1C(=O)NC(=O)COC(=O)c1ccc(Cl)cc1[N+](=O)[O-] | 11.3
O=C(N/N=C\C=C\c1ccc2c(c1)OCO2)C1COc2ccccc2O1 (centres undefined) | -2.03
CN1/C(=C\C=C2C(=O)NC(=O)NC2=O)C(C)(C)c2ccccc21 | -3.94
Cc1ccc(N2C(=O)NC(=O)/C(=C\C=C\c3ccco3)C2=O)cc1 | -8.27
CN1/C(=C\C=C2C(=O)NC(=S)NC2=O)C(C)(C)c2ccccc21 | 6.82
O=C1NC(=O)N(c2ccccc2)C(=O)/C1=C/C=C/c1ccco1 | -5.11
O=C(O)c1ccc(N2C(=O)/C(=C/C=C/c3ccccc3)SC2=S)cc1 | -0.2
O=C1CC(N2C(=O)/C(=C/C=C/c3ccccc3)SC2=S)C(=O)N1c1ccccc1 (centres undefined) | 7.39
COC(=O)CC1=NN(c2ccccc2)C(=O)/C1=C\c1ccc(OC)cc1 | 3.36
CCOC(=O)CC1=NN(c2ccccc2)C(=O)/C1=C\c1ccc(OC)cc1OC | 17.9
Cc1ccc(S(=O)(=O)CCC(=O)OC2CC(C)OC2=O)cc1 (centres undefined) | -7.36
C=CCOc1ccc(Br)cc1/C=C1\NC(=S)N(C(C)=O)C1=O | 5.35

Structure (SMILES) | inhibition [%]
O=C(O)CP(=O)(c1ccccc1)c1ccccc1 | -20.8
O=C(NC1CC1)C1CSC(c2cccnc2)=N1 (centres undefined) | -5.68
COC(=O)CNC(=O)CNC(=O)c1nn(-c2ccc(OC)c(Cl)c2)c(=O)c2ccccc12 | -9.13
Cc1ccc(S(=O)(=O)c2nc(NCCN(C)C)sc2Cl)cc1 | 3.06
CCOC(=O)C1=C(C(=O)OCC)N(Cc2ccccc2)CCC1=O | -3.47
Cc1ccc(/C=N/NC(=O)C(C)NC(=O)c2ccccc2)cc1 (centres undefined) | -0.33
CCC(C)NC(=O)CSc1nc2ccccc2c(=O)n1-c1c(C)n(C)n(-c2ccccc2)c1=O (centres undefined) | -0.57
Fc1ccccc1CSc1nnc(-c2cnccn2)n1Cc1ccco1 | -1.61
O=C(NCCc1ccccc1)c1cc(-c2ccccc2)c(N2CCOCC2)s1 | 1.49
CCCNC(=O)c1cc(-c2ccccc2)c(N2CCCCC2)s1 | -16.7
Cc1[nH]c2ccccc2c1/C=N/NC(N)=S | 5.2
NC(=S)N/N=C\c1c2ccccc2cc2ccccc12 | 8.41
Cn1cc(/C=N/NC(N)=S)c2ccccc21 | -12.5
NC(=S)N/N=C/c1c(O)ccc2ccccc12 | -3.38
CNc1cccnc1C=NNC(N)=S | 17.7
CC(=O)n1cc(/C=N/NC(N)=S)c2ccccc21 | -5.48
O=C(Nc1ccccc1)c1ccc(S(=O)(=O)NCc2cccnc2)cc1 | 10.4
CCn1c(SCC(=O)Nc2nc(-c3ccccc3)cs2)nc2c1c(=O)n(C)c(=O)n2C | 4.76
Cc1ccccc1-c1n[nH]c(=S)n1/N=C/C=C/c1ccco1 | -17.6
CNC(=O)Cn1nc(-c2ccc(C)c(S(=O)(=O)N(C)C)c2)c2ccccc2c1=O | -13.6
CC(=O)N(C)C1=C(N2CCOCC2)C(=O)c2ccccc2C1=O | 1.43
COc1ccccc1NC1=C(N2CCCCC2)C(=O)c2ccccc2C1=O | -0.23
O=C1C(Nc2ccccc2)=C(N2CCCCC2)C(=O)c2ccccc21 | 15.3
CC(=O)N(C1=C(N2CCOCC2)C(=O)c2ccccc2C1=O)c1ccc(C(=O)O)cc1 | 0.48

Structure (SMILES) | inhibition [%]
O=C(Nc1ccc(OC(F)F)cc1)c1cc(S(=O)(=O)N2CCOCC2)ccc1F | -7.89
COCc1c(C(=O)OCC(=O)N(C)C2CCS(=O)(=O)C2)oc2ccccc12 (centres undefined) | -9.04
Cc1ccccc1NC(NC(=O)c1cccnc1)C(Cl)(Cl)Cl (centres undefined) | -5.69
Cc1ccc(S(=O)(=O)/N=C2\C=C(NS(=O)(=O)c3ccccc3)C(=O)c3ccccc32)cc1 | 8.43
Cc1ccc(S(=O)(=O)Nc2ccc(N=Nc3ccc(O)cc3)cc2)cc1 | 4.71
COCCC(=O)N1CCC(Oc2ccc(C(=O)NC3CCOC(C)(C)C3)cc2)CC1 (centres undefined) | 5.89
O=C1C(=O)c2ccccc2-c2ccccc21 | 5.48
O=C1C(=O)c2ccc(-c3ccccc3)cc2-c2ccccc21 | -3.6
CC1CCN(CCCNC(=O)c2cc3c(s2)-c2ccccc2OC3)CC1 | -6.94
Cc1c(Cl)cccc1NC(=O)CC1Oc2ccccc2NC1=O (centres undefined) | -22.6
Fc1ccc(/C=N/NC(=S)Nc2cccnc2)cc1 | -6.6
S=C(N/N=C/c1ccc2ncccc2c1)Nc1cccnc1 | -1.92
CN(C)S(=O)(=O)c1cccc(NC(=S)N/N=C/c2cc(Br)ccc2O)c1 | -4.31
Oc1ccc(/C=N/NC(=S)Nc2cccnc2)cc1O | -4.43
Fc1ccc(/C=N/NC(=S)Nc2cccnc2)cc1F | 5.25
COc1cccc(/C=N/NC(=S)Nc2cccc(S(=O)(=O)N(C)C)c2)c1 | -0.6
Fc1cccc(F)c1/C=N/NC(=S)Nc1cccnc1 | 4.25
COc1cc(/C=N/NC(=S)Nc2cccnc2)cc(OC)c1OC | -1.86
O=S(=O)(c1ccccc1)N1CCN(C2CCCCCCC2)CC1 | -3.77
CCCn1c(=O)c(C(=O)NCc2ccc3c(c2)OCO3)c(O)c2ccccc21 | -2.14
COc1ccc2oc(C(=O)OCC(=O)N3CC(C)CC(C)C3)c(C)c2c1 (centres undefined) | -0.35
CSCCC(NC(=O)c1ccccc1)C(=O)NC1CCCC1 (centres undefined) | 1.8

Reference: PubChem BioAssay AID504329 (Southern Research Specialized Biocontainment Screening …, 2011)
